From PubChem BioAssay
Pf Dd2 growth = qHTS Primary assay for Inhibitors of Plasmodium falciparum Dd2 growth in vitro. 120,000 compounds, 4.3% hits. AID 1347417, 2020. P. falciparum Dd2 growth, SYBR Green, 72 h. Potency, µM (titrated, usually from 28.9 µM), for the others: top-dose activity, negative = inhibition, usual class: inhibitors; active = well fitted inhibition curve with a large enough effect;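 also: plate controls were DMSO vehicle for no effect and reference drug for full effect; nearly all actives have a fitted effect of over 65% in size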
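Infected erythrocytes (Dd2, 0.3% parasitemia, 2.5% hematocrit final) are added to compound in RPMI-1640/Albumax II medium, grown 72 h at 37C in low oxygen, then lysed with saponin/Triton-X containing SYBR Green and read by fluorescence.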
Starred values were filed as active, the others as inactive; i = inactive; [ ] = another dose, or the depositor's remark. The full list was thinned out, with hits kept by preference. Potency is read from the fitted curve at half-maximal effect.

SMILES	Pf Dd2 growth
Cc1ccncc1C(=O)N1CC(c2nc(CCN(C)C(=O)C3CC3)no2)C1	4%
Cc1cn2nc(C(=O)NCc3ccncc3)cc2c(=O)[nH]1	24%
CN1Cc2cccn2CC1CNC(=O)Cc1ccccc1 (stereo unspecified)	-19%
Cc1ncc(CO)c(CN2CCC3(Cc4ccccc4CNC3=O)C2)c1O (stereo unspecified)	4%
CN(C)C[C@@H]1CN(S(C)(=O)=O)C[C@H]1NC(=O)c1ccc(Cn2ccnc2)o1	19%
COc1ccc(-c2nc(C(C)C)nc3c2CCN(C(C)=O)CC3)cc1	i
CS(=O)(=O)N1CCCN(Cc2cn[nH]c2-c2ccc(F)cc2)CCNC(=O)CC1c1ccccc1 (stereo unspecified)	i
COCc1nncn1C1CCN(S(=O)(=O)c2ccccc2C(F)(F)F)CC1	17%
COC(=O)c1ccc(C2Nc3c(C)cccc3-c3cc(C)nn32)cc1 (stereo unspecified)	0.45µM*
Cc1ccnc(CC(C)N(C)C(=O)c2cc(-c3cnn(C)c3)nc3ccccc23)c1 (stereo unspecified)	2%
CN(C)Cc1nnc(C2CC(Nc3cncc(C(=O)N(C)C)n3)C2)n1C (stereo unspecified)	-4%
CC(O)CN1CC2(CCC1=O)CCN(CCCn1ccnc1)CC2 (stereo unspecified)	0%
COc1ccc(Cn2ccc3nc(C)c(C(=O)N4CCN(c5cccc(OC)c5)CC4)cc3c2=O)cc1	13µM*
CS(=O)(=O)CCN1C[C@@H](C(=O)O)[C@H](c2cccnc2)C1	-6%
O=C(Cn1ccn2nc(-c3ccccc3)c(CO)c2c1=O)NCCC1=CCCCC1	i
COCc1noc([C@@H]2CC(F)(F)CN2C(=O)Cc2cccc(F)c2)n1	-14%
CCn1cc(C(=O)N2CCCCCCNC(=O)CC2)cn1	-6%
Cc1ccn(CC(=O)N2CC(F)(F)C[C@H]2c2nc(C3CC3)no2)n1	23%
CC(=O)NCC1(COc2cccnc2)C[C@@H](O)[C@@H](O)C1 (stereo partly specified)	37%[44.1 µM]
COCCNc1nc2c(S(=O)(=O)c3ccccc3)nnn2c2ccc(Cl)cc12	i
CCOC(=O)C1(Cc2cccc(OC)c2)CCCN(C(=O)COc2ccccc2)C1 (stereo unspecified)	-14%
O=C(c1cccs1)c1cn(CCOc2ccc(F)cc2)c2ccccc12	-30%
CC(C)Oc1ccc2c(NC(=O)c3ccc(=O)n(C)n3)nn(CC(F)(F)F)c2c1	6%
N#Cc1cccc(C(=O)N2CCc3c(n(Cc4ccccc4)n(-c4ccccc4)c3=O)C2)c1	i
COc1cc(-c2nc(SCC(=O)Nc3ccc(C)cc3)c(-c3ccc(F)cc3)[nH]2)cc(OC)c1OC	i
SMILES	Pf Dd2 growth
COc1ccc(CC(=O)N2CCOC[C@H](Oc3ccc(OC)cc3)C2)cc1	-9%[44.1 µM]
CCOc1ccc2oc(=O)cc(CN3CCN(Cc4ccc(C)cc4)CC3)c2c1	i
CCOC(=O)CCNC(=O)N1C[C@@H](Oc2cccnc2)C[C@H]1C(=O)N1CCCC1	54%
COc1cccc(C(=O)Nc2ccc(S(=O)(=O)N(Cc3ccccc3)c3ccccc3)cc2)c1	48%
CC(=O)Nc1ccc(S(=O)(=O)N2C[C@@H]3C[C@H](C2)c2ccc(-c4ccccc4C)c(=O)n2C3)cc1	i
O=C(Cn1nc2c(cc1=O)CCCCC2)Nc1nccs1	9%
CN1C[C@@H](NC(=O)c2ccc(-c3ccccc3)cc2)C[C@H]1c1nc(-c2ccncc2)no1	11µM*
COc1ccc(CN2CC[C@H]3COC(=O)N3c3cc(F)ccc3C2)cc1	i
CCNc1ncnc2sc3c(c12)CCN(C(=O)CCOC)C3	-14%
CCN(CC)Cc1nc(C2(O)CCN(C3CCN(C(C)=O)CC3)CC2)cs1	i
N#Cc1ccccc1CN1CCCC(c2nc(-c3cccnc3)no2)CCNC(=O)CC1 (stereo unspecified)	-5%
COc1ccc(S(=O)(=O)N2CCC3(CC2)CC(OC)CCO3)cc1 (stereo unspecified)	12%
Cc1cccc(N2CCN(c3nccc(-c4ccccn4)n3)CC2)n1	-14%
COc1cccc(CNCc2cccn2-c2nnc(N3CCN(c4ccccc4)CC3)s2)c1	10µM*
COc1cc(OC)cc(C(=O)NC2CCN(c3cc(C(F)(F)F)ncn3)CC2)c1	i
COc1ccc(CNC(=O)c2cc(C3CC3)nc3c2c(C)nn3-c2cccc(Cl)c2C)cc1	6%
COc1cccc(C(=O)N2C(C(=O)NCc3ccccc3F)COC23CCC(C)CC3)c1 (stereo unspecified)	-22%
Cc1cccc(NC(=O)Cn2c(=O)n(Cc3ccc(C(=O)NCc4ccc5c(c4)OCO5)cc3)c(=O)c3ccccc32)c1	4µM*
CCn1ccc(C(=O)N2CCCC(c3noc(COc4ccccc4)n3)C2)n1 (stereo unspecified)	-77%
CCCc1ccc(-c2ccc(C(=O)Oc3ccc(OCC)cc3)cc2)nc1	4%
Cc1cccc(NC(=O)C2CCN(C(=O)c3ncn4c3COC(c3ccc(F)cc3)C4)CC2)c1C (stereo unspecified)	i
CC1=C[C@@H](CNS(=O)(=O)c2ccccc2)[C@H](C(C)C)C[C@H]1CC(=O)NCc1ccc(C#N)cc1	4.5µM*
COc1ccc(-c2cc(C(F)(F)F)nc(SCCC(=O)Nc3cc(C)ccc3O)n2)cc1	1µM*
CCc1ccc(NC(=O)CC2C(=O)N(c3ccc(C)cc3)C(=O)N2C2CCCC2)cc1 (stereo unspecified)	11µM*
O=C(NC1CCCCC1)C1CN(C(=O)c2ccc3c(c2)OCO3)CC12CCOCC2 (stereo unspecified)	3%
SMILES	Pf Dd2 growth
CCN1C(=O)C(O)(c2c(C)[nH]c3ccccc23)c2ccccc21 (stereo unspecified)	9%
Cc1cc(Cl)ccc1S(=O)(=O)NCCn1c(C)cnc1C1CCC1	6.3µM*
CN1C[C@@H](NC(=O)c2ccc(F)cc2)C[C@H]1c1nc(-c2ccncc2)no1	i
CCOC(=O)c1c(C)n(-c2ccc(OC)cc2)c2ccc(OC(=O)COc3ccccc3)cc12	11µM*
CC(=O)Nc1ccc(S(=O)(=O)N[C@H]2CO[C@H]3[C@@H]2OC[C@@H]3Nc2nccc(C(C)(C)C)n2)cc1	-9%
Cc1noc(C)c1CC(=O)N1CCCCCCNC(=O)CC1	16%
CC(C)C[C@H](NC(=O)Cn1nc2c(cc1=O)CCCC2)C(=O)O	-13%
CC(=O)Nc1ccc(-c2ccc(=O)n3c2[C@@H]2C[C@@H](CN(C(=O)COc4ccccc4)C2)C3)cc1	2%
CCC(C)NC(=O)c1sc2nc(C)c(C(=O)Nc3ccc(C)cc3C)c(-c3ccc(Cl)cc3)c2c1N (stereo unspecified)	-5%
CCN(C1CCOCC1)C1CN(C(=O)C2CCCO2)C1 (stereo unspecified)	1%
CCOc1ccc(CNCc2c(C(=O)O)n(Cc3ccc(OC)cc3)c3ccccc23)cc1	10µM*
Cc1onc(-c2cnn(C)c2NCc2ccc(C#N)cc2)c1C(=O)N(C)c1cccnc1	-7%[44.1 µM]
CCNC(=O)N1Cc2[nH]cnc2C[C@H]1c1nc(-c2ccc(F)c(Cl)c2)no1	i
Cc1cn2nc(C(=O)N3CCC(NC(=O)c4ccc(F)c(F)c4)CC3)cc2c(=O)[nH]1	-16%
Cc1ccc(NC(=O)N2CCCN(C(=O)C3CC3)C(c3ccccc3)CC(=O)NCC2)cc1C (stereo unspecified)	i
O=C(CSc1nc2ccccc2n1Cc1ccccc1)NCc1ccccc1	-26%
Cc1cc(Cl)ccc1OCCN1CCN(C(=O)[C@H]2CCC[C@H](O)C2)CC1	-20%
CN(Cc1ccc(-c2ccccc2)cc1)C(=O)Cc1ccc(F)cc1	-4%[44.1 µM]
COc1ccc(C(C)NC(=O)c2ccc(-c3ccc(N4CCSCC4)nc3)cc2)cc1 (stereo unspecified)	i
Cn1cc(CN2CCOC[C@H]2c2ncc(C(C)(C)C)[nH]2)c2ccccc21	10µM*
c1cncc(-c2nnc([C@H]3CCN(Cc4c[nH]c5ccccc45)C3)o2)c1	i
COc1ccc2c(c1)C=C(CN1CCC(CO)(Cc3ccccc3Cl)CC1)CO2	8.9µM*
